Experimental data as given in PubChem BioAssay (EPA / NIEHS).
The source made the active and inactive calls. The calls were made as follows: active = hit-call score of the fitted dose curve at least 0.9, where 1 is the maximum; inactive = score below 0.9.

Tests used:
Details in all cases: mRNA level, 48 h; actives raise or lower the signal
MYC, MYC (gene 4609) = assay: LTEA_HepaRG_MYC: Life Technologies and Expression Analysis (LTEA) Assay for MYC using HepaRG (AID 2283518)
Summary of the method: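 HepaRG, ~100,000 cells/well, collagen I; 48 h plating; serum-free induction medium; 48 h dosing, duplicate, 100 uM top, half-log, 0.5% DMSO; total RNA → qRT-PCR MYC; gain/loss fit vs DMSO.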

[1] = read-out: matrix metalloproteinase-3 (MMP3), MMP3 (gene 4314); assay: LTEA_HepaRG_MMP3: Life Technologies and Expression Analysis (LTEA) Assay for matrix metalloproteinase-3 (MMP3) using HepaRG (AID 2283519)
Summary of the method: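 HepaRG, human; 48 h dosing, 8 conc. (max 100 uM, half-log), duplicate, 0.5% DMSO. Readout: MMP3 transcript by Fluidigm TaqMan qRT-PCR, ACTB/GAPDH/POLR2A-normalised. Gain or loss fitted vs DMSO.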

[2] = read-out: Paternally Expressed 10 (PEG10), PEG10 (gene 23089); assay: LTEA_HepaRG_PEG10: Life Technologies and Expression Analysis (LTEA) Assay for Paternally Expressed 10 (PEG10) using HepaRG (AID 2283520);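 as to AC50: PEG10 transcript by qRT-PCR normalised to ACTB GAPDH and POLR2A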
Summary of the method: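 Chemicals tested on HepaRG cells for 48 h, highest concentration 100 uM. PEG10 expression assessed by qRT-PCR relative to DMSO control.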

[3] = read-out: Nuclear factor NF-kappa-B p105 subunit (Homo sapiens) (UniProt P19838); assay: LTEA_HepaRG_NFKB1: Life Technologies and Expression Analysis (LTEA) Assay for Nuclear Factor Kappa B Subunit 1 (NFKB1) using HepaRG (AID 2283521)
Summary of the method: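 Human HepaRG cells receive eight half-log concentrations, highest 100 uM, for 48 h. NFKB1 expression is then quantified by qRT-PCR and analysed for up- or down-regulation relative to 0.5% DMSO vehicle.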

[4] = read-out: Protein phosphatase 2A (PPP2R4), PTPA (gene 5524); assay: LTEA_HepaRG_PPP2R4: Life Technologies and Expression Analysis (LTEA) Assay for Protein phosphatase 2A (PPP2R4) using HepaRG (AID 2283522)
Summary of the method: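 Gene-expression endpoint in HepaRG hepatic cells: 48 h treatment across eight half-log concentrations up to 100 uM in 0.5% DMSO. PPP2R4 mRNA by qRT-PCR, normalized to three endogenous control genes.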

[5] = read-out: Phosphatase and tensin (PTEN), PTEN (gene 5728); assay: LTEA_HepaRG_PTEN: Life Technologies and Expression Analysis (LTEA) Assay for Phosphatase and tensin (PTEN) using HepaRG (AID 2283523)
Summary of the method: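 Read-out is PTEN transcript level by multiplexed TaqMan qRT-PCR after 48 h chemical treatment of human HepaRG cultures in serum-free induction medium. Concentrations spanned 100 uM downward in half-log steps, 0.5% DMSO throughout; activity fitted in both directions against vehicle.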

[6] = read-out: solute carrier (SLC22A1), SLC22A1 (gene 6580); assay: LTEA_HepaRG_SLC22A1: Life Technologies and Expression Analysis (LTEA) Assay for solute carrier (SLC22A1) using HepaRG (AID 2283524);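 as to AC50: differentiated human HepaRG liver cells in serum-free induction medium; TaqMan qRT-PCR normalized to ACTB GAPDH and POLR2A housekeeping genes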
Summary of the method: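 HepaRG (human liver line), 48 h dosing in serum-free induction medium; 8 conc., half-log down from 100 uM, 0.5% DMSO vehicle, duplicates. Endpoint: SLC22A1 mRNA, qRT-PCR, housekeeping-normalized; gain/loss fit vs DMSO.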

[7] = read-out: Pyruvate Dehydrogenase Kinase 4 (PDK4), PDK4 (gene 5166); assay: LTEA_HepaRG_PDK4: Life Technologies and Expression Analysis (LTEA) Assay for Pyruvate Dehydrogenase Kinase 4 (PDK4) using HepaRG (AID 2283525)
Summary of the method: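 In this multiplexed human HepaRG expression assay, cells are treated 48 h with test chemicals across an eight-point range starting at 100 uM. PDK4 mRNA changes, normalized to ACTB/GAPDH/POLR2A, are fitted in both directions relative to vehicle.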

[8] = read-out: Nuclear factor erythroid 2-related factor 2 (Homo sapiens) (UniProt Q16236); assay: LTEA_HepaRG_NFE2L2: Life Technologies and Expression Analysis (LTEA) Assay for Nuclear factor erythroid 2-related factor 2 (NFE2L2) Transcription Factor using HepaRG (AID 2283527)
Summary of the method: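 Transcript level of NFE2L2 is the read-out, measured by microfluidic TaqMan qRT-PCR and normalized to three housekeeping genes. Human HepaRG cultures received test chemical for 48 h at up to 100 uM in half-log steps. Gain or loss of signal is fitted relative to 0.5% DMSO.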

[9] = read-out: NAD(P)H dehydrogenase [quinone] 1 (NQO1), NQO1 (gene 1728); assay: LTEA_HepaRG_NQO1: Life Technologies and Expression Analysis (LTEA) Assay for NAD(P)H dehydrogenase [quinone] 1 (NQO1) using HepaRG (AID 2283526)
Summary of the method: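 Human HepaRG hepatic cells received chemicals for 48 h in serum-free induction medium with 0.5% DMSO, up to 100 uM. Expression was assessed by TaqMan qRT-PCR against housekeeping controls and fitted bidirectionally against DMSO.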

Measured: AC50

Nuclear factor erythroid 2-related factor 2 (Homo sapiens), sequence (Q16236 whole entry, looked up): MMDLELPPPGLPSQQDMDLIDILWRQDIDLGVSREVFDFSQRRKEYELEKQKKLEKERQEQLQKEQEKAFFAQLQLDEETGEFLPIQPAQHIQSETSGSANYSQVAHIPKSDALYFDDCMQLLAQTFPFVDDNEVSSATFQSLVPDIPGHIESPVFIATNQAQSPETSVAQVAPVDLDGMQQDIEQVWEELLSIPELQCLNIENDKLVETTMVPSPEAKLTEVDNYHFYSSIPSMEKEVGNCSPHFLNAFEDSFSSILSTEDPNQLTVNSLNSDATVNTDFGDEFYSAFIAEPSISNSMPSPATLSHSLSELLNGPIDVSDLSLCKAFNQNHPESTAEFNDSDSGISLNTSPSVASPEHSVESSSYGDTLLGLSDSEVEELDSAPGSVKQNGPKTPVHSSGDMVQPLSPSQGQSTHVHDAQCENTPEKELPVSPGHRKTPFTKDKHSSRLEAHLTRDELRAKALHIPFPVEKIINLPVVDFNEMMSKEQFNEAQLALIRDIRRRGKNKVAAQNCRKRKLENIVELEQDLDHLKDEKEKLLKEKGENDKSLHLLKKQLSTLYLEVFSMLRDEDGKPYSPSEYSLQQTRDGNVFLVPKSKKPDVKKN
Nuclear factor NF-kappa-B p105 subunit (Homo sapiens), sequence (P19838 whole entry, looked up): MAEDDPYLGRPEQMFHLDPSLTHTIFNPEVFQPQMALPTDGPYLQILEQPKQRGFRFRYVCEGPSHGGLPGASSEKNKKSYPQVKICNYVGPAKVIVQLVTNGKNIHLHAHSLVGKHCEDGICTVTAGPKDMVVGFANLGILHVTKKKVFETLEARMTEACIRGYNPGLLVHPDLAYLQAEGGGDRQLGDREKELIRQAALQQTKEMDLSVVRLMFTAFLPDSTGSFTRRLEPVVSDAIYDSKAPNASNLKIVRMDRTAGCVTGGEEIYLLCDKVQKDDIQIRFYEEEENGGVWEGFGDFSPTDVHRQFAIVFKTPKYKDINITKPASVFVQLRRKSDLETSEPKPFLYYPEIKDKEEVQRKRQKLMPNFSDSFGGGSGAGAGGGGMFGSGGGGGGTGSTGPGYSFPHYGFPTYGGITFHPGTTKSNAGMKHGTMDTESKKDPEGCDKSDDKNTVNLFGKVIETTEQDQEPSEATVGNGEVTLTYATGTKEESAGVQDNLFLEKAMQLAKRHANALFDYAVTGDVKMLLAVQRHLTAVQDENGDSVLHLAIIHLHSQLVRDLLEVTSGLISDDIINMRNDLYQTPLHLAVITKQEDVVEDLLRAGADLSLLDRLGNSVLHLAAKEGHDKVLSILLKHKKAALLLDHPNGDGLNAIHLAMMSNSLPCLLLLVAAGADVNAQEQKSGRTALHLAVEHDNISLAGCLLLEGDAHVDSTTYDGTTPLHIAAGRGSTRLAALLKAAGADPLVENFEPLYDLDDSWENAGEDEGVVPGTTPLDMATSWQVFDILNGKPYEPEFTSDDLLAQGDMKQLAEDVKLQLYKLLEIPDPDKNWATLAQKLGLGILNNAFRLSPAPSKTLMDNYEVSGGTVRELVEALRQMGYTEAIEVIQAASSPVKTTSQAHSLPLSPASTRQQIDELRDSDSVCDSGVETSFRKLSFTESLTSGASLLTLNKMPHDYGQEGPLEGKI

C=C(C)C(=O)OCCC(F)(F)C(F)(F)C(F)(F)C(F)(F)C(F)(F)C(F)(F)F
active: [7] 14 µM
not listed: [9]
inactive: all other assays above

COCC(C)O (centres undefined)
inactive: all assays above

O=c1c(-c2ccc(O)cc2)coc2cc(O)ccc12
not listed: [1]
inactive: all other assays above

COC(=O)CCCCC(=O)OC
not listed: [3] | [9]
inactive: all other assays above

CN(C)C=O
not listed: [9]
inactive: all other assays above

CCC(=C(c1ccc(O)cc1)c1ccc(OCCN(C)C)cc1)c1ccccc1
active: MYC, MYC (gene 4609) 77.7 µM | [6] 93.4 µM
not listed: [9]
inactive: all other assays above

CCc1nn(C2CCCCC2)c2cc(C3(C#N)CCC(C(=O)O)CC3)ccc12 (centres undefined)
active: MYC, MYC (gene 4609) 50 µM | [2] 12.8 µM | [4] 11.4 µM | [6] 72.6 µM | [7] 33.6 µM | [8] 50 µM
inactive: [1] | [3] | [5]

OC1CCCCC1
not listed: [3] | [9]
inactive: all other assays above

CCC(C)(C)C1CCC(O)CC1 (centres undefined)
not listed: [9]
inactive: all other assays above

CCCCCCCCCCCCN1CCCC1=O
not listed: [9]
inactive: all other assays above

Oc1cc2ccccc2c2ccccc12
active: [2] 50 µM | [6] 50 µM
not listed: [9]
inactive: all other assays above

OCCC(F)(F)C(F)(F)C(F)(F)C(F)(F)C(F)(F)C(F)(F)F
not listed: [3] | [9]
inactive: all other assays above

CCCOC(=O)c1ccc(O)cc1
not listed: [2] | [3] | [9]
inactive: all other assays above

CCCCC(CC)COC(=O)CCCCC(=O)OCc1ccccc1 (centres undefined)
not listed: [3] | [9]
inactive: all other assays above

NC(=O)N1C(=O)C(C(=O)c2cc(Cl)cs2)c2cc(F)c(Cl)cc21 (centres undefined)
active: MYC, MYC (gene 4609) 27 µM | [1] 50 µM | [2] 20.8 µM | [4] 13.9 µM | [5] 50 µM | [6] 16.1 µM | [7] 27.8 µM | [9] 13.3 µM | [8] 31.8 µM

CC[C@H](c1ccc(O)cc1)[C@@H](CC)c1ccc(O)cc1
active: [4] 82.8 µM | [6] 71.4 µM | [7] 80.4 µM | [8] 78.8 µM
not listed: [9]
inactive: all other assays above

CC(O)CO (centres undefined)
not listed: [9]
inactive: all other assays above

CC(C)(C)c1cccc(C(C)(C)C)c1O
not listed: [9]
inactive: all other assays above

N#C[C@@H]1CC(F)(F)CN1C(=O)CNC1CC2CCC(C1)N2c1ncccn1 (some centres undefined)
active: [3] 1.8 µM
not listed: [9]
inactive: all other assays above

c1ccc2cc3c(ccc4ccccc43)cc2c1
inactive: [1] | [4] | [5] | [8]
active: MYC, MYC (gene 4609) 13.4 µM | [2] 12.1 µM | [6] 18.6 µM | [7] 22.9 µM

Cc1cc(C)c(O)c(C)c1
not listed: [3] | [9]
inactive: all other assays above

CCCCCCC(=O)O
not listed: [3] | [9]
inactive: all other assays above

CN1CCN(c2ccccc2/C=C2\SCCN(c3ccc(Cl)c(Cl)c3)C2=O)CC1
active: [1] 87.1 µM | [2] 14 µM | [6] 93.8 µM | [8] 79.5 µM
not listed: [9]
inactive: all other assays above

CC#C[C@]1(O)CC[C@H]2[C@@H]3CCC4=CC(=O)CCC4=C3[C@@H](c3ccc(N(C)C)cc3)C[C@@]21C
inactive: [1] | [2] | [5]
active: MYC, MYC (gene 4609) 50 µM | [3] 50 µM | [4] 13.8 µM | [6] 25.2 µM | [7] 0.504 µM | [8] 50 µM

CC[C@H](C)[C@@H](C(=O)O)n1sc2ccccc2c1=O
not listed: [3] | [9]
inactive: all other assays above

C#C[C@]1(O)CC[C@H]2[C@@H]3CCC4=CC(=O)CC[C@@H]4[C@H]3CC[C@@]21C
active: [1] 7.81 µM | [2] 0.321 µM | [6] 32.1 µM
not listed: [9]
inactive: all other assays above

CN1CCC[C@H]1c1cccnc1
not listed: [3] | [9]
inactive: all other assays above

CCCCCCCC(=O)O
active: [8] 12.3 µM
not listed: [3] | [9]
inactive: all other assays above

CC(C)(C)c1cc(C(C)(C)C)c(O)c(C(C)(C)C)c1
active: [7] 23.5 µM
not listed: [3]
inactive: all other assays above

OCCC(F)(F)C(F)(F)C(F)(F)C(F)(F)C(F)(F)C(F)(F)C(F)(F)C(F)(F)F
not listed: [9]
inactive: all other assays above

CCCCCCCCC(=O)O
not listed: [3] | [9]
inactive: all other assays above

CCN(CC)CCNc1ccc(CNC=O)c2sc3ccc(OC)cc3c(=O)c12
inactive: MYC, MYC (gene 4609)
active: [1] 86.4 µM | [2] 62 µM | [4] 50 µM | [5] 50 µM | [6] 13.9 µM | [7] 44.3 µM | [8] 87 µM

OC1CCC(C2CCCCC2)CC1 (centres undefined)
not listed: [3]
inactive: all other assays above
